Source: PubChem BioAssay
A selection: hits, their analogues and other compounds. The true share with any hit is near 18%.
GCN5L2 inh: GCN5L2 (KAT2A) acetyltransferase inhibition | 390,000 tested, 0.21% active | GCN5L2 HAT assay, ThioGlo1 CoA-SH fluorescence | Potency, µM (top dose mostly 58.9 µM), without a hit: at the highest dose activity change, negative = inhibition, hits mostly inhibitors | AID 504327
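Fluorescence readout, Ex340nm/Em540nm: ThioGlo1 (50uM final) reacts with free CoA thiol released as 20nM GCN5L2 acetylates H3(1-25) peptide (75uM) using acetyl-CoA (70uM). Compound and enzyme sat 15 min beforehand; 20 min room-temperature reaction.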
VDR inhibitor: blocks the human vitamin D receptor | P11473 | VDR-SRC2-3 peptide fluorescence polarization, 2 h | Potency, µM, for the others: max response, negative = inhibition, usual class: inhibitors | 400,000 tested, 0.93% active | AID 504847
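VDR–SRC2-3 interaction, FP format. Cmpds 23 nl via pintool, brief spin, 2 h ambient incubation.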
DT40 TDP1 no CPT: qHTS for Inhibitors of human tyrosyl-DNA phosphodiesterase 1 (TDP1): qHTS in cells in absence of CPT; DT40 Tdp1-/- hTDP1 cells, no CPT, ATP luminescence, 48 h; Potency, µM (titrated, usually from 46.2 µM), for the others: top-dose activity change, negative = growth inhibition, actives largely listed as inhibitors; 420,000 tested, 15% active; also: nearly all actives have a fitted effect of over 55% in size
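Compound effects on proliferation are scored in DT40 Tdp1-/-;hTDP1 cells in the absence of CPT. ATP levels (CellTiter-Glo luminescence) are recorded after a ≥48 hr, 37 °C incubation.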
DT40 TDP1 CPT: DT40-hTDP1 cell growth loss with CPT; chicken DT40 Tdp1-/-;hTDP1 cells + 20 nM CPT, ATP luminescence, 48 h; Potency, µM (titrated, usually from 46.2 µM), for inactives: at the highest dose activity change, negative = growth inhibition, actives largely listed as inhibitors; 420,000 tested, 12% active; AID 686979; also: nearly all actives have a fitted effect of over 55% in size
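Chicken DT40 Tdp1-/- cells stably complemented with human TDP1 were seeded at 400 cells/well in medium containing 20 nM camptothecin, exposed to pin-transferred compounds, and grown at 37 °C for at least 48 hr. Viability was read as ATP luminescence.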
TDP1 inh: TDP1 (human) enzyme inhibition; Q9NUW8; recombinant TDP1, AlphaScreen DNA substrate cleavage; Potency, µM (doses to about 130 µM), for inactives: at the highest dose activity change, negative = inhibition, most hits filed as inhibitors; 350,000 tested, 0.28% active; also: nearly all actives have a fitted effect of over 40% in size
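Here, a 5' biotin and 3' phosphotyrosine-FITC DNA oligonucleotide reports Tdp1 activity: intact substrate bridges AlphaScreen beads, while cleavage leaves a 3' phosphate and drops signal. All incubations at room temperature.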
PLK1 PBD inh: PLK1 (human) polo-box domain binding inhibition; Plk1 PBD binding of FITC phosphopeptide, fluorescence polarization; Potency, µM, for the others: max response, negative = inhibition, usual class: inhibitors; 360,000 tested, 2.8% active; also: series mostly up to about 57 µM; nearly all actives have a fitted effect of over 65% in size
Target sequence (P53350 whole entry, looked up, the tested form may be a part): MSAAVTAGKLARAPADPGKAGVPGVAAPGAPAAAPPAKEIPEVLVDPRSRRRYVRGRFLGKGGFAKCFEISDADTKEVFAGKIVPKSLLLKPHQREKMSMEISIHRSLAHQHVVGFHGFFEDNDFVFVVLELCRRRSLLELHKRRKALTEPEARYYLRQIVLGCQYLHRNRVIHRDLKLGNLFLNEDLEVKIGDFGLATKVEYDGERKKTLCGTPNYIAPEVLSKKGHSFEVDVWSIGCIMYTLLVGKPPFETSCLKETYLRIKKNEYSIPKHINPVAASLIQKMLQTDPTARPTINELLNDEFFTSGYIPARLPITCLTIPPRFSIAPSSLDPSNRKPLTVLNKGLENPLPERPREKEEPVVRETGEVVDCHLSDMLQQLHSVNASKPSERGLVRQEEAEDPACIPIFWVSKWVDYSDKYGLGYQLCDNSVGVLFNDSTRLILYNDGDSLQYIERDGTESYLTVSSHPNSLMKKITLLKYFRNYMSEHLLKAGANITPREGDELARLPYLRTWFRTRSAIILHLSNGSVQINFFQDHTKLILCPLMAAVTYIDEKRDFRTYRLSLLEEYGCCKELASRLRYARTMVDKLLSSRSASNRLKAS
Starred values were filed as active, the others as inactive; ? = inconclusive; nt = no result given; [ ] = dose if it differs, or a comment. Calls follow the shape of the dose curve; as a rule, active = well fitted curve in the direction sought with a large enough effect; inconclusive = small, poorly fitted or top-dose-only effect, or another doubt; inactive = no such curve, though single readings can be large; an effect the other way counts as inactive or inconclusive. % is scaled to controls: 0 for no effect and ±100 for the full control effect; potency is read from the fitted curve at half-maximal effect.

SMILES	GCN5L2 inh	VDR inhibitor	DT40 TDP1 no CPT	DT40 TDP1 CPT	TDP1 inh	PLK1 PBD inh
CCOC(=O)c1c(C)oc2ncnc(NCCc3ccccc3)c12	-5%	9%	23µM*	21µM*	5%	nt
CCN(CC)c1ccc2cc(-c3nc(-c4ccc(OC)cc4)cs3)c(=O)oc2c1	-5%	-12%	15µM*	?	nt	?
O=C1CCc2cc([S+](=O)([O-])NC3CCOCC3)ccc2N1	nt	nt	nt	nt	1%	nt
Cc1ccc(CN(Cc2cccn2-c2nnc(N3CCCC3=O)s2)C(=O)Nc2ccccc2Cl)cc1	-10%	8%	?	?	3%	nt
CC1CCCN(CCOCCOc2ccc(Br)cc2Cl)C1 (configuration not stated)	-2%	-22%	18µM*	18µM*	-3%	-10%
CCSc1ccc(-c2cc(NC=O)c3ncc(-c4cccc(C(=O)NCCN(C)C)c4)n3c2)cc1	nt	nt	3.3µM*	4.6µM*	nt	-4%
O=CNc1ccc(/C=C/c2ccnc3ccccc23)cc1	nt	nt	14µM*	13µM*	nt	nt
Cc1ccc(CN(C(=O)c2ccc([N+](=O)[O-])cc2)C2CCS(=O)(=O)C2)o1 (configuration not stated)	1%	?	?	?	4%	3.8µM*
O=C(CSc1ccc(F)cc1)NC(=O)c1ccccc1	nt	nt	-24%	-17%	nt	-1%
NC(=O)CNc1n[nH]c(=S)[nH]c1=O	-11%	-11%	-17%	4%	9%	-11%
C#CCOCCOCCOCCNc1nc(N2CCN(C(=O)[C@H](CCC(=O)O)n3cc(C(N)CO)nn3)CC2)nc(N2CCN(C(=O)[C@H](CCC(=O)O)n3cc(C(N)[C@H](C)CC)nn3)CC2)n1 (some centres not stated)	1%	-11%	-4%	-17%	1%	?
COc1ccc(/C=N/NC(=O)c2cccc3ccccc23)c(OC)c1OC	nt	20%	?	?	nt	-12%
COc1cc(/C=C2/SC(=S)N(CC(=O)O)C2=O)ccc1OC(=O)c1ccco1	-11%	-26%	-2%	-1%	8%	-12%
C=Cc1ncc(OC)c2c1[nH]c1ccccc12	-1%	-24%	3.7µM*	3.7µM*	nt	-11%
COCOc1cc(OC)ccc1C(=O)/C=C\c1ccc2c(c1)OCO2	nt	nt	nt	nt	3%[21 µM]	nt
COc1ccccc1-c1nn2c(-c3ccc(C(C)(C)C)cc3)nnc2s1	-1%	nt	nt	nt	-4%	nt
COc1cc([N+](=O)[O-])c(C)cc1NC(=O)c1ccc(OC)c(OC)c1	nt	nt	?	-18%	nt	-8%
CCOC(OCC)c1cn(Cc2ccc3c(c2)C(=O)c2ccccc2C3=O)nn1	-1%	nt	nt	nt	nt	nt
CCCCOc1ccc(C2=NC(c3ccccc3)=Nc3ccc(OC)cc3N2)cc1	1%	0%	23µM*	16µM*	0%	nt
COC(=O)N1[C@H](C)C=C[C@]1(Cc1ccccc1)C(=O)OC	nt	-3%	-5%	-13%	6%	4%
Cc1cc(-c2ccc(S(=O)(=O)Nc3ccc(Cl)cc3)cc2)on1	-9%	-8%	18µM*	16µM*	-1%	nt
CC(=O)Nc1cccc(OCC(O)Cn2c(C)nc3ccccc32)c1 (configuration not stated)	-4%	-13%	16µM*	?	3%	2%
